Common to all, as to assay: log2 fold change, soluble protein after heating vs DMSO (PISA); higher = thermal stabilisation; K562 lysate, 10 uM; active = over 0.2 and 3.5 SD of the protein, either way, in both replicates (recomputed)
Compound in assay [1]: CCCS(=O)(=O)Nc1ccc(F)c(C(=O)c2c[nH]c3ncc(Cl)cc23)c1F
The essentials:
(§1)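 K562 pellets were dounce-homogenised in PBS pH 7.4 with 1 mM MgCl2, and the crude extract at 1 mg/mL protein was treated with 10 μM compound for 30 min. Aliquots were heated for 3 min across 48°C-58°C, pooled, and brought to 0.5% NP-40 at 4°C; soluble protein was the supernatant after 21,000xg for 90 min. Soluble protein was quantified by TMTpro 16plex LC-MS/MS with channel sums equalised, and reported as log2 fold change in thermal stability against DMSO controls, with values from duplicates.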

Compound in another assay: CC[C@@H]1C(=O)N(C)c2cnc(Nc3ccc(C(=O)N[C@H]4CC[C@H](N5CCN(CC6CC6)CC5)CC4)cc3OC)nc2N1C(C)C [volasertib]
In a few lines: as §1

Compound in assay [2]: CCn1c(C(=O)N(C2CC2)C2CC2)cc2c3c(ncn3C)c(Nc3cc(C)n(C)n3)nc21
The essentials:
as §1

Compound in a further assay: CN1CCN(CCOc2cc(OC3CCOCC3)c3c(Nc4c(Cl)ccc5c4OCO5)ncnc3c2)CC1 [saracatinib]
In a few lines:
as §1

Compound in a further assay: CN1CCN(c2nc(C3=C(c4c[nH]c5ccccc45)C(=O)NC3=O)c3ccccc3n2)CC1 [sotrastaurin]
The essentials:
as §1

Compound in a further assay: CN1CCc2c(c3ccccc3n2Cc2ccc(C(=O)NO)cc2)C1 [Tubastatin A]
In a few lines:
as §1

Compound in assay [3]: CNC(=O)C1=CC=CC=C1NC2=NC(=NC=C2Cl)NC3=C(C=C(C=C3)N4CCOCC4)OC
In a few lines:
as §1

Compound in assay [4]: CNc1nc(-c2ccc3c(N)n[nH]c3c2)cc(N2C[C@@H](C(=O)NC3CCCCC3)CC[C@H]2C)n1
The essentials: as §1

Compound in the next assay: COc1cc(Nc2ncc3c(n2)-c2ccc(Cl)cc2C(c2c(F)cccc2OC)=NC3)ccc1C(=O)O [alisertib]
In a few lines:
as §1

Compound in assay [5]: COc1cc2nc(-c3cc(F)ccc3O)nc(N[C@@H]3CNC[C@H]3C(C)(C)O)c2cc1OC
In a few lines: as §1

Compound in the next assay: COc1cc2ncnc(Nc3ccc(F)c(Cl)c3)c2cc1OCCCN1CCOCC1 [gefitinib]
In a few lines: as §1

Compound in a further assay: CCCS(=O)(=O)Nc1ccc(F)c(C(=O)c2c[nH]c3ncc(-c4ccc(Cl)cc4)cc23)c1F [vemurafenib]
The essentials:
as §1

Compound in another assay: CCN(CCCOc1ccc2c(Nc3cc(CC(=O)Nc4cccc(F)c4)[nH]n3)ncnc2c1)CCOP(=O)(O)O [barasertib]
The essentials:
as §1

Compound in assay [6]: CC[C@@H]1C(=O)N(C)c2cnc(Nc3ccc(C(=O)NC4CCN(C)CC4)cc3OC)nc2N1C1CCCC1
In a few lines:
as §1

Compound in assay [7]: CCn1cc(-c2ccnc3[nH]c(-c4cccc(CN(C)C)c4)cc23)c(-c2ccc(NC(=O)N(C)C)cc2)n1
In a few lines: as §1

Compound in assay [8]: CN1CCC(CNc2ccc3ncc(-c4cccc(OC(F)(F)F)c4)n3n2)CC1
The essentials:
as §1

Compound in the next assay: CN1CC[C@H](c2c(O)cc(O)c3c(=O)cc(-c4ccccc4Cl)oc23)[C@H](O)C1 [alvocidib]
The essentials: as §1

Compound in another assay: CNC(=O)c1ccc(Nc2ncc(C(F)(F)F)c(NCc3nccnc3N(C)S(C)(=O)=O)n2)cc1 [defactinib]
The essentials:
as §1

Compound in a further assay: COC(=O)N[C@@H](C)CNc1nccc(-c2cn(C(C)C)nc2-c2cc(Cl)cc(NS(C)(=O)=O)c2F)n1 [encorafenib]
The essentials: as §1

Compound in assay [9]: COC(=O)[C@H](CCSC)NC(=O)C1=C(C=C(C=C1)NC[C@H](CS)N)C2=CC=CC=C2
The essentials:
as §1

The full data set covers some 8,800 targets. This sample favours those with a hit. About 0.5% of all pairs of compound and target were hits. Unmarked numbers belong to inactive results.

UniProt P30304, sequence (P30304 whole entry, looked up): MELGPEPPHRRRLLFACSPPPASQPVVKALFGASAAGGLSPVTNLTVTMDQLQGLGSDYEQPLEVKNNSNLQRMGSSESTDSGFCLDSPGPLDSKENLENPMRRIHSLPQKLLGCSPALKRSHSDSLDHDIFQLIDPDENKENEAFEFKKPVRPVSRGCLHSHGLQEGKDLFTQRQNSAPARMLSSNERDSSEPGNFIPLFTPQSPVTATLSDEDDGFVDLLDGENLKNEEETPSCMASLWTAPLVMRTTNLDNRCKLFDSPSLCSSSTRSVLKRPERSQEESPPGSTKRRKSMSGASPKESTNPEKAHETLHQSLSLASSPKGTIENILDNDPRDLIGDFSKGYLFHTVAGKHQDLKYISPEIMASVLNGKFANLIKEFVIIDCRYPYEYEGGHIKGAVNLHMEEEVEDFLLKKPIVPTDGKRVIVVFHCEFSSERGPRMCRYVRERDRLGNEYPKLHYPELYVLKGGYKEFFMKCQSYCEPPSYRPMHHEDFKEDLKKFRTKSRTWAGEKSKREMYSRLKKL
UniProt Q53HL2, sequence (Q53HL2 whole entry, looked up): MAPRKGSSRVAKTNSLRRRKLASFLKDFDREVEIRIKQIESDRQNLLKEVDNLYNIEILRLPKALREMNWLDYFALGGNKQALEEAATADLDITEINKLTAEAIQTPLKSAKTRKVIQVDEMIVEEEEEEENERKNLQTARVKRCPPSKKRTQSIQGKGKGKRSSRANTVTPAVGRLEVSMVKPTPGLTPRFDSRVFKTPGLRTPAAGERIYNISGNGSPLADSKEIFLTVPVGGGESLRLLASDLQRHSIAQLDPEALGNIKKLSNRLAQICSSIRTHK
UniProt Q9H0Y0, sequence (Q9H0Y0 whole entry, looked up): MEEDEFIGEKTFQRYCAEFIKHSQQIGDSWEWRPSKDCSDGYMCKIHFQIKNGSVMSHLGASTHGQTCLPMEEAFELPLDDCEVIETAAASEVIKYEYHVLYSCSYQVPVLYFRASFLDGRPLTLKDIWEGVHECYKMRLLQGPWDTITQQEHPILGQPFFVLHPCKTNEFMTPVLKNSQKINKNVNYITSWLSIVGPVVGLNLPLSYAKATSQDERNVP
UniProt P55210, sequence (P55210 whole entry, looked up): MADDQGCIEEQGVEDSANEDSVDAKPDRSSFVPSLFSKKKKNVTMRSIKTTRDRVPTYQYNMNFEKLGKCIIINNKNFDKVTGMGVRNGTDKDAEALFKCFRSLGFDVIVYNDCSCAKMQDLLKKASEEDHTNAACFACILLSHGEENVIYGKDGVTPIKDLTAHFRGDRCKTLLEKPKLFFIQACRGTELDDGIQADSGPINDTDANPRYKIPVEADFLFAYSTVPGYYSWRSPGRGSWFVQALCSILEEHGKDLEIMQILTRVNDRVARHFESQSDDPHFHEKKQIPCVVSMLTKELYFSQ
UniProt Q6ZRI6, sequence (Q6ZRI6 whole entry, looked up): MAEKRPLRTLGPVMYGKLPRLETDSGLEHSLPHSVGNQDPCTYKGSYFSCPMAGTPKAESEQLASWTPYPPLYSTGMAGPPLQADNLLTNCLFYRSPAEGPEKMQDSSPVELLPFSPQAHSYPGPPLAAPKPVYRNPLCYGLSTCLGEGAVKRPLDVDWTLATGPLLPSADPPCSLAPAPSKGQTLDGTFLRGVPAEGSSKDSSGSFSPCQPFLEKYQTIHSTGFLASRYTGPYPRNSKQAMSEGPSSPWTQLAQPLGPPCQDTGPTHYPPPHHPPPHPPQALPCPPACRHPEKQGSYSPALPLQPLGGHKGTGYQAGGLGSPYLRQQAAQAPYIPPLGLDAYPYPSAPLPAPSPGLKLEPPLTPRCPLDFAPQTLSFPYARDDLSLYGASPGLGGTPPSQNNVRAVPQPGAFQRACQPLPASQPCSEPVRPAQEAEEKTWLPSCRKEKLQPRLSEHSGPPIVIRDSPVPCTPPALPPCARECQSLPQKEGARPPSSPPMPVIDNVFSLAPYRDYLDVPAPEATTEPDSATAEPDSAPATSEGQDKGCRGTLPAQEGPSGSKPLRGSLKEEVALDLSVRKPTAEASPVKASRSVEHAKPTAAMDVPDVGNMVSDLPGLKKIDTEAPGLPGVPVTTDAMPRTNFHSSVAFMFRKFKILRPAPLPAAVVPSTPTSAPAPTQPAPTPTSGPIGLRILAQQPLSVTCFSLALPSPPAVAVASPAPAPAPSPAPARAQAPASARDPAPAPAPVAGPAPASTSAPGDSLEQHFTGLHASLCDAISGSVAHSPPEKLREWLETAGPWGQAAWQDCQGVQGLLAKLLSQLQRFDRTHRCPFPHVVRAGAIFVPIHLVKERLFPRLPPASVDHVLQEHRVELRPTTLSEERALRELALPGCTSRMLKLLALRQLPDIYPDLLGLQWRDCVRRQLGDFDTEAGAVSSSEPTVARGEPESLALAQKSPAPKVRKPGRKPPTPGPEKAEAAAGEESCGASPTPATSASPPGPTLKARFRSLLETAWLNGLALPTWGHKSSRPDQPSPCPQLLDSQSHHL
UniProt Q9UNH5, sequence (Q9UNH5 whole entry, looked up): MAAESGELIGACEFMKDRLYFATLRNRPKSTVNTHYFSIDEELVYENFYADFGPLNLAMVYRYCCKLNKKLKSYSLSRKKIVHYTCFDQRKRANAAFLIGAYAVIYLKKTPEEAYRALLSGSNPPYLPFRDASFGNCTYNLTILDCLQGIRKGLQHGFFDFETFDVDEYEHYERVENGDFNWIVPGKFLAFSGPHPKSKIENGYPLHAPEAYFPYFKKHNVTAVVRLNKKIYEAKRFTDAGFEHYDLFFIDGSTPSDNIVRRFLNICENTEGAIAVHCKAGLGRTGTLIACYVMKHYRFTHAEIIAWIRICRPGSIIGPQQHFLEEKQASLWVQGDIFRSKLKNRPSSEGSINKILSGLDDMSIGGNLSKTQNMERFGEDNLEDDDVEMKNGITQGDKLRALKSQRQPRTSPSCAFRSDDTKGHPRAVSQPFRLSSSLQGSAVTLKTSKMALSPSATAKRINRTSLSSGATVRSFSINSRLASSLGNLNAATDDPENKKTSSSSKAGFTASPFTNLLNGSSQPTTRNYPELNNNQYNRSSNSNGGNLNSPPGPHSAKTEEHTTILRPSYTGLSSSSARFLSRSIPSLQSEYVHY
UniProt Q7Z7K6, sequence (Q7Z7K6 whole entry, looked up): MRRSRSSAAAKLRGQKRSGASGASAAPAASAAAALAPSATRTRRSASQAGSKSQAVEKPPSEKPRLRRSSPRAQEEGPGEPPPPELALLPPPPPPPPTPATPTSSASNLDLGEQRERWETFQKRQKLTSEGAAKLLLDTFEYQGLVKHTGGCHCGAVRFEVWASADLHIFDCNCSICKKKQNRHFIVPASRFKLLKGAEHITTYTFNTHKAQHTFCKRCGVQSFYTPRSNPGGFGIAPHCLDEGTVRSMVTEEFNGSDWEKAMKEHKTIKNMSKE
UniProt Q9UQ88, sequence (Q9UQ88 whole entry, looked up): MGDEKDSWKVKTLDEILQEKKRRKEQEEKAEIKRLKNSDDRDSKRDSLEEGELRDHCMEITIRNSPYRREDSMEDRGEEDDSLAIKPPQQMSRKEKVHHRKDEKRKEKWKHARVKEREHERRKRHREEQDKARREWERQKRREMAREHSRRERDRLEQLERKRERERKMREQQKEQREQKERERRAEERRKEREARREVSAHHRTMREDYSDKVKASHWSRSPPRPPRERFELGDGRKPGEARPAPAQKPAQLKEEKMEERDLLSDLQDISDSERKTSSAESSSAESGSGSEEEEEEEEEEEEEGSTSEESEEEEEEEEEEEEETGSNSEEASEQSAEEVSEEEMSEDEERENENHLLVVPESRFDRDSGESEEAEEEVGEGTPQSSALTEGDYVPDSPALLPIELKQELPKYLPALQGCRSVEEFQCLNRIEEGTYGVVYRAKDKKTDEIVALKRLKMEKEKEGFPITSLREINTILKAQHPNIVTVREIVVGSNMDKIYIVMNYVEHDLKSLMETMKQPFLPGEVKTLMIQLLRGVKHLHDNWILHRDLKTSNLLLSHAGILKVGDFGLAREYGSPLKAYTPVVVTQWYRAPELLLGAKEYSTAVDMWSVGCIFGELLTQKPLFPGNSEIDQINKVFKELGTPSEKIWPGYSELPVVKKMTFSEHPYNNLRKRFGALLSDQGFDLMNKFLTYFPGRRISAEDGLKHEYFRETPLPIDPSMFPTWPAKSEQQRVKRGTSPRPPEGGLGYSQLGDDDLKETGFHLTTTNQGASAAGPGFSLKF
UniProt Q6TDU7, sequence (Q6TDU7 whole entry, looked up): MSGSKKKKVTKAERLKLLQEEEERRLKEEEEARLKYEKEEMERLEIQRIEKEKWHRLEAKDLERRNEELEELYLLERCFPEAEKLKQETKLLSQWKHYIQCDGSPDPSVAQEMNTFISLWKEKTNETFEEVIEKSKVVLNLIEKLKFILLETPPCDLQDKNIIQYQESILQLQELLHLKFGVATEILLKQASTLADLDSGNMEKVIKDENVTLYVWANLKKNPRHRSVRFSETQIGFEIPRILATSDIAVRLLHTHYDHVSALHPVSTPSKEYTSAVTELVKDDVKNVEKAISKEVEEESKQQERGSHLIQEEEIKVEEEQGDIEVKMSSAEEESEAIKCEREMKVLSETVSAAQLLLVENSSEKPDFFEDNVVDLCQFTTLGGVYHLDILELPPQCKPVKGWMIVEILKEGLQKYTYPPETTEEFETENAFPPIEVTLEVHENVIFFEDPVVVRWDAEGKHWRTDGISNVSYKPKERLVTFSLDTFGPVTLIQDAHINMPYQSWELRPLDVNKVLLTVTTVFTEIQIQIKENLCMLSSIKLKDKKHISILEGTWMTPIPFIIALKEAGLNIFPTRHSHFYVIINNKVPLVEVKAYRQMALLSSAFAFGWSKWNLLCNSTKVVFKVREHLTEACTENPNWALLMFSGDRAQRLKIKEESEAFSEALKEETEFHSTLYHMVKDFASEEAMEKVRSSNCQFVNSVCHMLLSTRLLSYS

Take CDC25A (UniProt P30304): the log2 fold change in assay [1] was 0.038; with volasertib, -0.053; in assay [2], 0.033; with saracatinib, -0.022; with sotrastaurin, 0.092; in the assay with Tubastatin A, -0.406 (active). Moreover, the log2 fold change in assay [3] is -0.121; in [4], 0.035; in the assay with alisertib, 0.005; in [5], 0.019; in the assay with gefitinib, -0.002.

For the target CENPV (UniProt Q7Z7K6), the log2 fold change is -0.104 in the assay with vemurafenib; 0 in the assay with barasertib; -0.033 in assay [6]; 0.19 in assay [2]; 0.264 in assay [7]; -0.004 in [8]. Also, the log2 fold change with sotrastaurin was 0.007; with alvocidib it was -0.15; in the assay with Tubastatin A, -0.458; with defactinib, 0.117; in the assay with encorafenib it was 0.323; in [9] it was -0.045. The log2 fold change with alisertib is -0.205; in the assay with gefitinib, 0.789.

Consider CASP7 isoform 3 (UniProt P55210), for which the log2 fold change in assay [1] was -0.117; with barasertib it was 0.059; in assay [6] it was -0.148; with volasertib, -0.049; in assay [2], -0.119; with saracatinib, 0.056. In addition, the log2 fold change in the assay with sotrastaurin is -0.091; in the assay with Tubastatin A, -0.051; in [3] it was -0.016; in assay [4], -0.059; with encorafenib it was 0.16; in [9], 0.379 (active). Besides, the log2 fold change in the assay with alisertib is -0.058; in [5] it was 0.079; in the assay with gefitinib it was 0.108.

With CASC1 (UniProt Q6TDU7), the log2 fold change with barasertib was 1.04; in assay [2] it was -0.217; in assay [7] it was 0.034; in assay [8] it was 0.006; with alvocidib, -0.023; in the assay with Tubastatin A it was 0.317.

As to BRAF, A0A2R8Y8E0, the log2 fold change with vemurafenib is 1.34; in assay [6], -0.287; with defactinib, -0.029; with encorafenib it was 1.3; in [9], 0.076.

Take CDC14A isoform 2 (UniProt Q9UNH5): the log2 fold change in [1] is -0.271; in the assay with volasertib, 0.085; in assay [2] it was 0.101; with sotrastaurin, 0.058; with Tubastatin A, 0.272; with alisertib, 0.075. Also, the log2 fold change is 0.019 in [5] and 0.078 in the assay with gefitinib.

In the case of C15orf39 (UniProt Q6ZRI6), the log2 fold change with barasertib was -0.012; in [6], -0.047; in assay [2], -0.008; in [7], 0.08; in assay [8], 0.132; with saracatinib it was 0.025. The log2 fold change was 0.042 with sotrastaurin; -0.04 in the assay with alvocidib; -0.188 in the assay with Tubastatin A; -0.031 in [3]; 0.089 in assay [4]; 0.047 with encorafenib. The log2 fold change in assay [9] is 0.059; with alisertib, 0.036; with gefitinib, -0.067.

Regarding CDK11A (UniProt Q9UQ88), the log2 fold change in assay [1] was -0.019; in the assay with barasertib, 0.029; in the assay with volasertib it was -0.135; in [2], 0.047; in assay [7] it was 0.127; in assay [8] it was -0.099. The log2 fold change in the assay with saracatinib was -0.069; in the assay with sotrastaurin it was -0.026; with alvocidib, 0.077; with Tubastatin A, -0.172; in assay [3] it was -0.011; in assay [4] it was 0.023. In addition, the log2 fold change with alisertib was -0.023; in assay [5] it was -0.037; with gefitinib it was 0.

In the case of CEP295 isoform 3 (UniProt Q9C0D2), the log2 fold change is -0.058 in [1]; -0.039 in the assay with barasertib; 0.052 in assay [6]; 0.043 with volasertib; -0.028 in assay [2]; -0.387 in assay [7]. In addition, the log2 fold change is 0.001 in assay [8]; 0.005 with sotrastaurin; -0.039 in the assay with alvocidib; -0.099 in the assay with Tubastatin A; -0.029 in [3]; -0.154 with encorafenib. Also, the log2 fold change in [9] was 0.149; with alisertib, 0.018; in assay [5], -0.016; with gefitinib, -0.041.

On to CHD4, A0A2R8Y521, for which the log2 fold change in [1] is -0.315; in [6], -0.053; with volasertib it was 0.103; in assay [2], -0.342; in the assay with saracatinib it was 0.149; with Tubastatin A it was -0.117. The log2 fold change is 0.155 in [4]; 0.046 with encorafenib; -0.086 in [9]; 0.133 with alisertib; -0.454 in [5]; 0.167 with gefitinib.

Consider CDCA8 (UniProt Q53HL2), for which the log2 fold change in the assay with vemurafenib is 0.025; in the assay with barasertib it was 0.106; in assay [6] it was 0.051; in assay [7], 0.677 (active); in assay [8] it was -0.034; with saracatinib, 0.171. Moreover, the log2 fold change with alvocidib was 0.091; in assay [3], 0.054; with defactinib, 0.144; in assay [4], -0.061; with encorafenib, 0.003; in assay [9] it was -0.044. In addition, the log2 fold change with alisertib was 0.034; with gefitinib it was 0.04.

For the target ATG10 (UniProt Q9H0Y0), the log2 fold change with vemurafenib was 0.026; with barasertib, 0.092; in assay [6], 0.016; in assay [2], 0.012; in [7], -0.021; in assay [8] it was 0.01. The log2 fold change with saracatinib is -0.021; in the assay with sotrastaurin, 0.038; in the assay with alvocidib it was 0.106; with Tubastatin A it was -0.035; in [3], 0.01; with defactinib, -0.037. The log2 fold change in assay [4] is -0.022; in the assay with encorafenib, 0.024; in assay [9], 0.025; with alisertib, 0.032; with gefitinib, 0.04.

These data come from the supplement of paper PMC10849652.
